Records with an inconclusive call do not appear. Values without a mark were called inactive. Active and inactive are the calls of the source. Calls come from the whole dose curve; as a rule, active = well fitted cell-killing curve with a large enough effect; inconclusive = small, poorly fitted or top-dose-only effect; inactive = no such curve, though single readings can be large or run the other way.
Potency is the fitted concentration of half-maximal effect.

This assay in a line: Quantitative High-Throughput drug screen in 47 multiple myeloma cell lines against the NCATS MIPE library collection: NCIH929_DSMZ cell viability assay (AID 1918978). Note: nearly all actives have a fitted effect of over 35% in size. Conditions: NCI-H929 myeloma viability, CellTiter-Glo ATP, 48 h; series mostly up to 45.8 µM; viability, % of control: at the top concentration. An excerpt:
PI: Beverly A. Mock Ph.D.
Laboratory of Cancer Biology and Genetics,
Center for Cancer Research, National Cancer Institute,
National Institute of Health, Bethesda, Maryland
Drug resistance and disease progression are common in multiple myeloma (MM) patients, underscoring the need for new therapeutic combinations. […] We hypothesized that effective combinations would reduce MYC expression and enhance p16 activity. […] These preclinical data identify potentially useful drug combinations for evaluation in drug-resistant MM and reveal potential mechanisms of combined drug sensitivity.
Described herein is the primary MIPE qHTS used to cherrypick compounds. Validated compounds were then further tested for potential synergistic activiy.
[1] Peat TJ, Gaikwad SM, Dubois W, Gyabaah-Kessie N, Zhang S, Gorjifard S, Phyo Z, Andres M, Hughitt VK, Simpson RM, Miller MA, Girvin AT, Taylor A, Williams D, D'Antonio N, Zhang Y, Rajagopalan A, Flietner E, Wilson K, Zhang X, Shinn P, Klumpp-Thomas C, McKnight C, Itkin Z, Chen L, Kazandijian D, Zhang J, Michalowski AM, Simmons JK, Keats J, Thomas CJ, Mock BA. Drug combinations identified by high-throughput screening promote cell cycle transition and upregulate Smad pathways in myeloma. Cancer Lett. 2023 Aug 1;568:216284. doi: 10.1016/j.canlet.2023.216284. Epub 2023 Jun 24. PMID: 37356470; PMCID: PMC10408729.
SEQUENCE No. (e.g., 1, 2, 3, etc.); […] (e.g., Cells, Incubation, Reagent, etc.); VALUE and DESCRIPTION.
1; Cells; 5 uL; white, solid bottom 1536-well Greiner assay plate.
2; Compounds; 23 nL; Kalypsis pin tool (Wako USA) equipped with a 1536-well pin head to transfer to the assay plates.
3; Incubation; 48 hours; 37C incubation.
4; Reagent;5uL; CellTiter Glo (Promega).
5; Detector; 425V; Luminescence; Viewlux PerkinElmer.
NOTES (numbers refer to Sequence numbers above)
1. The cell-based screening methods employed in this study were like those previously published. Briefly, the corresponding myeloma cell lines were screened in 1,536-well plates with 500 cells, 5-uL per well for inhibition of cell viability (assessed by measuring ATP levels with CellTiterGlo).
2. NCATS MIPE 4.0 library of approved and investigational drugs were added using the Kalypsis pin tool. Wells treated with DMSO only for 100% viability and media only for 0% viability were used as controls.
3. The assay plates were covered and incubated for 48 hours in a 37C, 5% CO2 incubator with controlled humidity.
4. After 48 hours, CellTilter-GloTM luminescent substrate mix (Promega) reagent was added to the assay plate and plates we incubated for 5 min at room temperature.
5. Signal was measured as median relative luminescence units on a ViewLux (PerkinElmer) multiplate reader.
[1] Heske CM, Davis MI, Baumgart JT, Wilson K, Gormally MV, Chen L, Zhang X, Ceribelli M, Duveau DY, Guha R, Ferrer M, Arnaldez FI, Ji J, Tran HL, Zhang Y, Mendoza A, Helman LJ, Thomas CJ. Matrix Screen Identifies Synergistic Combination of PARP Inhibitors and Nicotinamide Phosphoribosyltransferase (NAMPT) Inhibitors in Ewing Sarcoma. Clin Cancer Res. 2017 Dec 1;23(23):7301-7311. doi: 10.1158/1078-0432.CCR-17-1121. Epub 2017 Sep 12. PMID: 28899971; PMCID: PMC6636827.
Consider `CC[C@]1(O)C[C@H]2CN(CCc3c([nH]c4ccccc34)[C@@](C(=O)OC)(c3cc4c(cc3OC)N(C=O)[C@H]3[C@@](O)(C(=O)OC)[C@H](OC(C)=O)[C@]5(CC)C=CCN6CC[C@]43[C@@H]65)C2)C1`, for which the Potency was 0.0235 µM (active).
Turning to `CN(C)[C@@H](CCOc1cccc2ccccc12)c1ccccc1`, the Potency was 20.9 µM (active).
For `CCCCc1ccc2nc(NC(=O)OC)[nH]c2c1`, the Potency was 0.935 µM (active).
For the molecule `NNc1nncc2ccccc12`, the “viability, % of control” value was 104%.
Take `CCN(CC)CCOc1ccc(Cc2ccccc2)cc1`: the “viability, % of control” value was 103%.
The same measure, in the same setting: then `CCc1nc(N)nc(N)c1-c1ccc(Cl)cc1`, with 79.7%.
Regarding `CCN(CCO)CCCC(C)Nc1ccnc2cc(Cl)ccc12` (stereo not given), the “viability, % of control” value is 114%.
The same measure, in the same setting: then `COC(=O)C1=C(C)NC(C)=C(C(=O)OCCCN2CCC(c3ccccc3)(c3ccccc3)CC2)C1c1cccc([N+](=O)[O-])c1` (stereo not given), with 110%.
With `Cc1ncc([N+](=O)[O-])n1CC(C)O` (stereo not given), the Potency was 20.9 µM (active).
On the same count and under the same terms, the same measure for `C[C@H](Cc1ccc(O)c(O)c1)[C@@H](C)Cc1ccc(O)c(O)c1`: 9.35 µM (active); for `CN(C)c1ccc(O)c2c1C[C@H]1C[C@H]3[C@H](N(C)C)C(=O)C(C(N)=O)=C(O)[C@@]3(O)C(=O)C1=C2O`: 16.6 µM (active).
With `N=C(N)c1ccc2cc(OC(=O)c3ccc(N=C(N)N)cc3)ccc2c1`, the “viability, % of control” value was 75.8%.
Same read-out and setting: the same measure for `Cc1nc2n(c(=O)c1CCN1CCC(c3noc4cc(F)ccc34)CC1)CCCC2`: 97.8%; for `Oc1ccc(OCc2ccccc2)cc1`: 102%; for `O=C(NCCO[N+](=O)[O-])c1cccnc1`: 119%.
The same measure, in the same setting: the same measure for `O=C(O)c1cccc(-c2noc(-c3ccccc3F)n2)c1`: 116%.
As for `Cc1cc(=O)c2c(O)c3c(O)cc(=O)c4c3c3c(cc(O)c1c23)C(C)(C)C=4O`, the Potency was 0.296 µM (active).
For the molecule `Cc1cccc(-c2[nH]ncc2-c2ccc3ncccc3n2)n1`, the “viability, % of control” value was 85%.
Regarding `Cc1cc2cc3c(C)cc(=O)oc3c(C)c2o1`, the Potency was 8.33 µM (active).
In the case of `Nc1ccc(S(N)(=O)=O)cc1`, the “viability, % of control” value is 106%.
For the molecule `CC(C)c1ccc2oc3nc(N)c(C(=O)O)cc3c(=O)c2c1`, the “viability, % of control” value was 103%.
For the molecule `CCC(C)(Oc1ccc(C2(c3ccc(OC(C)(CC)C(=O)O)cc3)CCCCC2)cc1)C(=O)O` (stereo not given), the “viability, % of control” value is 106%.
With `CCOC(=O)C1=C(O)C(=O)N(Cc2ccccc2)C1`, the “viability, % of control” value was 105%.
In the case of `CC(C)c1ccc2c(c1)c(SC(C)(C)C)c(CC(C)(C)C(=O)O)n2Cc1ccc(Cl)cc1`, the Potency was 26.4 µM (active).
As to `N[C@@H](Cc1cc(I)c(Oc2cc(I)c(O)c(I)c2)c(I)c1)C(=O)O`, the “viability, % of control” value was 109%.
Same read-out and setting: the same measure for `O=C(O)c1cccnc1Nc1cccc(C(F)(F)F)c1`: 90.9%; for `O=C1c2c(O)cc(O)cc2OC(c2ccc(O)c(O)c2)C1O` (stereo not given): 119%.
Turning to `O=C(NCC1CCCCN1)c1cc(OCC(F)(F)F)ccc1OCC(F)(F)F` (stereo not given), the Potency was 9.35 µM (active).
`CC(=O)O[C@H]1C(=O)[C@@]2(C)C([C@H](OC(=O)c3ccccc3)[C@]3(O)C[C@H](OC(=O)[C@H](O)[C@@H](NC(=O)c4ccccc4)c4ccccc4)C(C)=C1C3(C)C)[C@]1(OC(C)=O)CO[C@@H]1C[C@@H]2O` (stereo not given in full): the “viability, % of control” value was 80.1%.
`COc1cc(C(C)=O)ccc1OCCCN1CCC(c2noc3cc(F)ccc23)CC1`: the Potency was 18.7 µM (active).
Turning to `NS(=O)(=O)c1cc(C(=O)O)c(NCc2ccco2)cc1Cl`, the “viability, % of control” value is 89.9%.
As to `COc1c2occc2cc2ccc(=O)oc12`, the Potency is 5.26 µM (active).
As for `O=C(NOCC1CC1)c1ccc(F)c(F)c1Nc1ccc(I)cc1Cl`, the Potency is 20.9 µM (active).
With `CC(=O)NC[C@H]1CN(c2ccc(N3CCOCC3)c(F)c2)C(=O)O1`, the “viability, % of control” value is 122%.
Consider `COc1cc2c(N3CCN(C(=O)Nc4ccc(OC(C)C)cc4)CC3)ncnc2cc1OCCCN1CCCCC1`, for which the Potency was 11.8 µM (active).
Take `CNC[C@H](O)c1ccc(O)c(O)c1`: the “viability, % of control” value was 81.3% [at 92.2 µM].
Consider `CC(C)Oc1ccc2c(=O)c(-c3ccccc3)coc2c1`, for which the “viability, % of control” value was 109%.
The same measure, in the same setting: then `CCCc1cc(=O)[nH]c(=S)[nH]1`, with 85%.
The same measure, in the same setting: then `CC(C)(S)[C@@H](N)C(=O)O`, with 98%.
Turning to `COc1cc(Nc2c(C#N)cnc3cc(OCCCN4CCN(C)CC4)c(OC)cc23)c(Cl)cc1Cl`, the Potency was 3.72 µM (active).

These data come from PubChem BioAssay (NCATS).
